# Source: article PMC11024108
# Biological target: T1, Monocarboxylate transporter 1 (UniProt P53985)
# T1 sequence: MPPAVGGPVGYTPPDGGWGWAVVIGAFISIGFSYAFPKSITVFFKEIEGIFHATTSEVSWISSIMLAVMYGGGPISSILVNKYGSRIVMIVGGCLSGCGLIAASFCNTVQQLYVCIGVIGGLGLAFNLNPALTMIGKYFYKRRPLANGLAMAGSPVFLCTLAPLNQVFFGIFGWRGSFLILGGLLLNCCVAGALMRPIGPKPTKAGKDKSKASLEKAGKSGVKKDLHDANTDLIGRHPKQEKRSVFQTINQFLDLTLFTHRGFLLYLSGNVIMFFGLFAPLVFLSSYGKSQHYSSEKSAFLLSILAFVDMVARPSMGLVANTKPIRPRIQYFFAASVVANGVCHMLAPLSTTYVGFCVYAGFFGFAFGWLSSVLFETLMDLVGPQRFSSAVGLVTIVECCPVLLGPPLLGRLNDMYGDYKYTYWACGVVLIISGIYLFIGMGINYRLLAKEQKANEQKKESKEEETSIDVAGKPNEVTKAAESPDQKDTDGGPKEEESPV
# Assay: cross-link between two proteins; cross-linking mass spectrometry
substance,measurement,value
"Sodium/potassium-transporting ATPase subunit alpha-1, P05023",listed as a hit,yes
